Source: PubChem BioAssay (The Scripps Research Institute Molecular Screening Center)
A selection: hits, their analogues and other compounds. The true share with any hit is near 4.1%.
DAX1 inh-1 = DAX1 (NR0B1) inhibitors, primary screen, cell-based, HEK293, Gal4-DAX1, luciferase luminescence | Nuclear receptor subfamily 0 group B member 1 (Homo sapiens), P51843 | HEK293 Gal4-DAX1 luciferase reporter | inhibition, % at 6.75 µM | 340,000 compounds, 0.99% hits | AID 504766, 2011;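 active = inhibition above the mean over all tested compounds plus 3 SD, cut at about 4.2% in these data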;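 also: inhibition shows as a rise in luminescence from relieved DAX1 repression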
Target sequence (P51843 207-470 limits assumed): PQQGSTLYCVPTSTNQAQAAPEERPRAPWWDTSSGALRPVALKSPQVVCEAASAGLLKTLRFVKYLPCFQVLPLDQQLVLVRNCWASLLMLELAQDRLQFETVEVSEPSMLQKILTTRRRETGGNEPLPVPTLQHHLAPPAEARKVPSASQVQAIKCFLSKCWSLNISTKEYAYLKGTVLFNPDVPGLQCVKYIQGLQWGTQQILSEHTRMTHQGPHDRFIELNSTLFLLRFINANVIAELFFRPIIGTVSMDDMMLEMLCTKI
hgDAF-12 ag = H. glycines DAF-12 receptor agonists, primary screen, cell-based, luminescence, HEK293, GAL4 fusion, UAS-luciferase; 370,000 compounds, 1.8% hits; activation, % at 6.8 µM; HEK293 GAL4-hgDAF12 UAS-luciferase reporter, agonist luminescence; normalized to butyrate control;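 active = activation above a cutoff set at the mean of all screened compounds plus 3 SD, cut at about 10% in these data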
ssDAF-12 act = S. stercoralis DAF-12 nuclear receptor activators, primary screen, cell-based, luminescence, HEK293, GRIP1 co-expression, lit1-tk-luc; HEK293 ssDAF-12/GRIP1 lit1-tk-luc reporter; % of 3 µM dafachronic acid response; activation, % at 6.8 µM; 370,000 compounds, 1% hits;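 active = activation above the mean over all tested compounds plus 3 SD, cut at about 0.9% in these data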
DAX1 inh-2 = DAX1 (NR0B1) inhibitors on StAR promoter, primary screen, cell-based, luminescence, SF-1 (NR5A1), full-length DAX-1 | HEK293T StAR-luciferase reporter, SF-1/DAX-1 repression relief | inhibition, % at 6.8 µM | 370,000 compounds, 1.1% hits;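 active = inhibition above the mean over all tested compounds plus 3 SD, cut at about 3.6% in these data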;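 also: higher inhibition means more luminescence from relief of DAX-1 repression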
hcDAF12 agonist = H. contortus DAF-12 nuclear receptor activators, primary screen, cell-based, luminescence, HEK293, lit1-tk-luc reporter | AID 652067, 2013 | activation, % at 6.8 µM | 370,000 compounds, 1.4% hits | HEK293 hcDAF-12 lit1-tk-luc reporter; 0% DMSO, 100% Δ7-dafachronic acid;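 active = activation above the mean of all tested compounds plus 3 SD, cut at about 5.5% in these data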
Hits are given with their value; – = inactive; · = not tested or not shown; ! = not confirmed by another sample.

SMILES | DAX1 inh-1 | hgDAF-12 ag | ssDAF-12 act | DAX1 inh-2 | hcDAF12 agonist
CC(=O)NCCNc1nc2c(-c3cccc(C(F)(F)F)c3)nnn2c2ccccc12 | – | – | – | – | –
CC(=O)Nc1ccc(-c2nc3cc(Cl)ccc3o2)cc1 | 5.5 | 11 | – | – | –
COC(=O)c1cc2c(c3c4ccccc4n(S(C)(=O)=O)c13)C(=O)N(Cc1ccccc1)C2 | · | – | 2.8 | – | –
O=C(Nc1ccc2c(c1)OCO2)c1cnn2cccnc12 | – | – | – | – | 5.7
Cc1csc(NC(=O)/C=C/c2ccc3c(c2)OCO3)n1 | – | 15 | 1.1 | 4.6 | –
CC1(C)CC(NCCC(c2ccccc2)c2ccco2)CCO1 (stereo not drawn) | 8.2 | – | – | – | –
Nc1ccc(Nc2nc(-c3cccs3)cs2)cc1 | – | – | – | – | –
COc1ccc(NC(=O)C(c2cc3c(cc2[N+](=O)[O-])OCO3)N(C)Cc2ccccc2)cc1 (stereo not drawn) | – | – | – | – | 5.8
CC(C)(C)c1ccc(C(=O)NCC(=O)O)cc1 | 4.8 | – | – | – | –
NC(=O)c1ncn([C@@H]2O[C@H](C(=O)Nc3ccc(Oc4ccccc4)nc3)[C@@H](O)[C@H]2O)n1 | · | – | – | – | –
COC(=O)c1ccc2c(c1)C(NC(C)=O)CCc1cc(OC)c(OC)c(OC)c1-2 (stereo not drawn) | – | – | – | 4.3 | –
COc1ccc(C2CC(=O)C(c3ccc(F)cc3)=CN2Cc2ccccc2)cc1 (stereo not drawn) | · | – | – | – | –
CC(C)C(=O)NNS(=O)(=O)c1ccccc1 | – | – | – | – | –
COc1ccc(N)cc1CN1CCN(c2ncc(Cc3ccccc3)cn2)CC1 | · | – | – | – | –
COc1ccccc1Cc1c(-c2ccccc2)nc2ccc(Cl)cn12 | · | – | 1.5 | – | –
CCOC(=O)Nc1ccc2c(c1)N(C(=O)OCCN(C)C)c1ccccc1CC2 | 5.1! | – | – | – | –
COc1ccc(N2C(=O)c3ccccc3NC23CCC(C)CC3)cc1 (stereo not drawn) | – | 13 | – | – | –
O=C(COC(=O)COc1ccccc1[N+](=O)[O-])Nc1ccccc1Br | – | – | – | – | –
CCOc1ccc2cc(C3CC(c4ccco4)=NN3S(C)(=O)=O)c(Cl)nc2c1 (stereo not drawn) | – | – | – | – | –
COC(=O)c1ccc(Cn2ccc3ccc(-c4ccc5ccn(C(=O)c6cccc(OC)c6)c5c4)cc32)cc1 | · | – | – | – | –
CCN(CC)Cc1c(NC(=O)c2ccccc2)sc(C)c1C | – | 11 | – | – | –
Cc1ccc(-c2nc(C3CCCN(S(=O)(=O)c4cccs4)C3)no2)cc1 (stereo not drawn) | · | – | – | – | –
O=C1N=C(N2CCOCC2)SC1=C1CCCCC1 | 6.8 | – | – | – | –
CCC[C@@H](/C=C/C(=O)OC(C)(C)C)Sc1ccc(N)cc1 | · | – | – | – | –
Cc1ccc(C)c(OCc2cc(C(=O)N3CCN(C4CCCCC4)CC3)no2)c1 | – | – | – | – | –
SMILES | DAX1 inh-1 | hgDAF-12 ag | ssDAF-12 act | DAX1 inh-2 | hcDAF12 agonist
CC(OC(=O)CC1Sc2ccccc2NC1=O)C(=O)N(C)Cc1ccccc1 (stereo not drawn) | – | – | 1.0 | – | –
C(=NN=Cc1c[nH]c2ccccc12)c1c[nH]c2ccccc12 | – | – | – | – | 6.1
Cc1ccccc1-c1ccc2c(c1)[C@@H]1C[C@H]3[C@@H](CN1CC2)[C@H](C)OC(c1ccccc1)N3C (stereo partly drawn) | · | – | – | – | –
O=C(C1CCCN1S(=O)(=O)c1ccc(Br)s1)N1CCc2ccccc2C1 (stereo not drawn) | · | – | – | – | –
O=[N+]([O-])c1cccc(OC[C@@H](O)CN2CCC(C(O)(c3ccccc3)c3ccccc3)CC2)c1 | · | – | – | – | –
CN(C)c1nc(C(N)=O)nc(N2CCOCC2)n1 | – | – | – | – | –
CCN(CC)C(=O)Oc1ccc2c(=O)c(-c3ccccc3)coc2c1 | – | 11.5 | – | 4.1 | –
Cc1ccc(-c2nc3c(c(=O)c4ccccc4n3C)c(=O)n2-c2ccc(F)cc2)cc1 | – | – | – | – | 5.6
O=C(NC1CCCC1)N[C@@H]1C=C[C@@H](CC(=O)N2CCOCC2)O[C@@H]1CO | · | – | – | – | –
Cc1ccc(S(=O)(=O)N(C)c2ccc(C(=O)NCCc3ccccc3)cc2)cc1 | – | – | 0.9 | – | –
CC(Sc1ccccn1)C(=O)NC1CCCC1 (stereo not drawn) | – | – | – | 4.4 | –
COc1ccc(CSc2nnc(SCC(=O)Nc3ccccc3-c3ccccc3)s2)cc1 | · | – | – | – | –
O=c1c2ccccc2c(/C=N/NS(=O)(=O)c2ccccc2)c(O)n1-c1ccccn1 | – | – | 1.0 | – | –
C[C@@H]1CN([C@H](C)CO)C(=O)CCCn2nncc2CO[C@H]1CN(C)Cc1ccc(C(F)(F)F)cc1 | – | – | – | – | –
CCOC(=O)c1nnsc1Nc1ccc(C)c(C)c1 | 4.3 | – | – | – | –
Cc1ccc(-c2c(NC(=O)Nc3ccc(F)cc3)nc3ncccn23)cc1 | · | – | – | – | –
Cc1nnc(SCC(=O)N(CCC#N)c2ccc3c(c2)OCCO3)s1 | – | – | – | – | –
COc1cc(F)ccc1Oc1cccc2c1S(=O)(=O)N(C1CC1)C[C@@H](COCc1ccccc1)O2 | · | – | – | – | –
NC(=O)c1ncn([C@@H]2O[C@H](C(=O)N[C@H](Cc3c[nH]c4ccccc34)C(=O)N3CCN(CC(=O)N4CCCC4)CC3)[C@@H](O)[C@H]2O)n1 | · | – | – | – | –
CC(=O)c1cc(-c2ccccc2)n(CC(=O)NCc2ccccc2Cl)c1C | · | – | – | – | –
C#CCSc1nnc(-c2ccc(OC)cc2)o1 | 4.5 | 11 | – | – | –
O=C(CSc1ncccc1-c1nc2ccccc2[nH]1)NCc1ccco1 | – | – | – | – | –
CCC(=O)Nc1ccc(C(=O)N/N=C/c2ccccc2[N+](=O)[O-])cc1 | – | – | – | – | –
N#Cc1cc(Nc2c(N)nc[nH]c2=O)c([N+](=O)[O-])cc1C#N | – | – | – | – | 6.0
O=C(O)CC(CC(=O)Nc1ccc(F)c(Cl)c1)c1ccc(Cl)cc1Cl (stereo not drawn) | 10 | – | – | – | –
COCCNc1nc(Oc2ccc(CC(=O)OC)cc2)c2sc(-c3ccccc3)cc2n1 | · | – | – | 3.8 | –
